Source: PubChem (National Center for Advancing Translational Sciences (NCATS))
HttQ103 aggreg = mutant huntingtin aggregation inhibition; Potency, µM (top dose mostly 46.1 µM), inactives show at the highest dose activity change, negative = inhibition, most hits filed as inhibitors; PC12 HttQ103-GFP aggregates, Acumen cytometry, 40 h; 1.1% of 220,000 active; AID 1688; further: potency means the concentration at half of the fitted maximal effect; on the % scale 0 is the no-effect control and ±100 the full control effect; nearly all actives have a fitted effect of over 60% in size
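Multiplexed with ATP-based cell death, this channel scores GFP aggregates in PC12 cells expressing inducible HTTex1-Q103-GFP. Induction used 100 nM tebufenozide; compounds were tested in concentration series.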
CBFb-RUNX1 inh = inhibitors of human CBF-beta and RUNX1 interaction. 230,000 tested, under 10 active. AlphaScreen CBFb-His/RUNX1-biotin binding, biochemical. Potency, µM (top dose mostly 59.8 µM), without a hit: top-dose activity, negative = inhibition, actives largely listed as inhibitors. Q01196+Q13951; further: % of control where 0% means no effect
Target sequence (Q01196 whole entry, looked up): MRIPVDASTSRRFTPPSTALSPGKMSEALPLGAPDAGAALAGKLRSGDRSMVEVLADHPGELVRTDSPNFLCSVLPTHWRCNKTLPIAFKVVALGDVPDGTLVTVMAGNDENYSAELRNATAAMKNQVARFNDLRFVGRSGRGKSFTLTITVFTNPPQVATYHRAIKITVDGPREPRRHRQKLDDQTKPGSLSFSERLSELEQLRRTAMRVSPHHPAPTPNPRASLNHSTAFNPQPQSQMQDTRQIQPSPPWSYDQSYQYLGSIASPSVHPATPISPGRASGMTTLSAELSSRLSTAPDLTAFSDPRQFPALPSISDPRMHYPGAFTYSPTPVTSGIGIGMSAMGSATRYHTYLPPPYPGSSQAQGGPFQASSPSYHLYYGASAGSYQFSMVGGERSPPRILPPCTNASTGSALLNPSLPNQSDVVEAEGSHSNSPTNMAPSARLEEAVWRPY
Target sequence (Q13951 whole entry, looked up): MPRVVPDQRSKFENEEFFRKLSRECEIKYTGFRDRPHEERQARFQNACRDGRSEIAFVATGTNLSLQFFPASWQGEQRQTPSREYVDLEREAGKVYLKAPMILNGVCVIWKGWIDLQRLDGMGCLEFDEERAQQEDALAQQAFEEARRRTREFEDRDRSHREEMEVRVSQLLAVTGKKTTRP
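CBFb-His/RUNX1-biotin, 30 nM each, preincubated 20 min RT; compound 15 min RT; Ni + streptavidin beads 50 ng each, 90 min RT; AlphaScreen read.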
HTT ATP protect = cytoprotection in Huntington HTT-Q103 PC12 cell model; AID 1471; 0.14% of 230,000 active; PC12 HTT-Q103 induced, cytoprotection, ATP luminescence, 40 h; Potency, µM (top dose mostly 56.4 µM), without a hit: cytoprotection (ATP increase), usual class: activators; further: potency means the concentration at half of the fitted maximal effect; % of control where 0% means no effect; nearly all actives have a fitted effect of over 45% in size
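Compounds added alongside 100 nM tebufenozide, which induces toxic Q103 huntingtin exon 1-GFP in stable PC12 cells; surviving cells quantified by luminescent ATP measurement. Medium: phenol red-free DMEM, 5% equine and 5% calf serum.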
HPGD inh = blocks human HPGD enzyme activity; P15428; purified HPGD, NADH fluorescence kinetic, PGE2 substrate; Potency, µM, inactives show top-dose activity change, negative = inhibition, actives largely listed as inhibitors; 4.3% of 150,000 active; AID 894; active means well fitted inhibition curve with a large enough effect, not every such curve was filed as active; inconclusive means small, poorly fitted or top-dose-only effect, or another doubt; inactive means no such curve, though single readings can be large or run the other way; further: potency means the concentration at half of the fitted maximal effect; on the % scale 0 is the no-effect control and ±100 the full control effect
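20 nM HPGD preincubated 15 min at room temperature with compound in 50 mM Tris-HCl pH 8, 0.01% Tween 20. Started with 1 mM NAD+ and 30 uM prostaglandin E2; NADH fluorescence (360/450 nm) read 5 times over 30-s intervals, last minus first.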
PNC inhibitor = perinucleolar compartment assembly inhibition. PC3M PTB-GFP, PNC prevalence imaging, 16 h; active compounds read low. activity change (PNC), negative = inhibition, % at 10 µM. 3.1% of 140,000 active. AID 2417;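 active means readout at or below -70, meaning at least 70% loss of cells showing the perinucleolar compartment, a nuclear body marking cancer cells; inconclusive means readout between -30 and a set limit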;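 further: plate controls were DMSO wells for no effect and camptothecin positive control wells for full effect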
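Compounds are pinned in duplicate onto adhered PC3M cells stably expressing GFP-tagged PTB and incubated 16 h at 37 C. Cells are then fixed, nuclei stained with Hoechst, and PNC-positive cells counted.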
ALDH1A1 inh = ALDH1A1 (human) enzyme inhibition | Purified ALDH1A1, NADH fluorescence, propionaldehyde substrate | Potency, µM (highest dose often 75.3 µM), for inactives: at the highest dose activity, negative = inhibition, most hits filed as inhibitors | 7.3% of 220,000 active; active means well fitted inhibition curve with a large enough effect, not every such curve was filed as active; inconclusive means small, poorly fitted or top-dose-only effect, or another doubt; inactive means no such curve, though single readings can be large or run the other way;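 further: potency means the concentration at half of the fitted maximal effect; plate controls were no enzyme wells and a reference inhibitor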
Starred values were filed as active, the others as inactive; u = inconclusive; x = no result shown; [ ] = dose if it differs, or a comment. Sampled rows, rich in hits. Any-hit rate of the full collection: about 11%. Unless noted, the call rests on the fitted dose curve; in most records, active means well fitted curve in the direction sought with a large enough effect; inconclusive means small, poorly fitted or top-dose-only effect, or another doubt; inactive means no such curve, though single readings can be large; an effect the other way counts as inactive or inconclusive.

SMILES	HttQ103 aggreg	CBFb-RUNX1 inh	HTT ATP protect	HPGD inh	PNC inhibitor	ALDH1A1 inh
CCc1n[nH]c(=S)n1/N=C/c1cc(Br)c(O)c(OC)c1	-11%[9.22 µM]	-3%	0%[10 µM]	x	x	x
O=C(Nc1ccc2c(c1)Cc1ccccc1-2)[C@@H]1[C@H](C(=O)O)[C@]2(Cl)C(Cl)=C(Cl)[C@@]1(Cl)C2(Cl)Cl	x	x	-4%[10 µM]	-16%	x	-1%[13.5 µM]
C=CCn1c(O)c(N=NC(=O)OC(C)(C)C)c2ccccc21	-18%	-1%	16%[10 µM]	u	-100*	u
Cc1ccc(S(=O)(=O)Cc2c(C)noc2C)cc1	2%	-2%	-9%	-15%	13	3%
Nc1nc(NCc2ccco2)nc(N2CCN(Cc3ccccc3)CC2)c1[N+](=O)[O-]	-12%[9.22 µM]	-19%	1%[10 µM]	x	x	-5%
COc1cccc(-n2c(COc3ccccc3C)nnc2SCC(=O)O)c1	-19%	14%	-12%	-25%	u	0%
OC[C@@H](O)[C@@H](O)CCc1ccccc1	x	7%	-19%	-4%	x	-1%
O=c1[nH]c(CN2CCN(c3ccccc3O)CC2)nc2scc(-c3ccccc3Cl)c12	1%[9.22 µM]	-18%	12%[10 µM]	x	x	x
Cc1ccc(NCN2C(=O)C(=O)c3ccccc32)nc1	-20%	2%	7%[10 µM]	-13%	u	0.14µM*
O=C(Nc1ccc(Br)cc1Cl)NC1CC1	18µM*	2%	-19%	x	x	7%
C#CCOCCOCCOCCNc1nc(N2CCN(C(=O)[C@H](CCC(=O)O)n3cc(C(N)CO)nn3)CC2)nc(N2CCN(C(=O)[C@H](CCC(=O)O)n3cc(C(N)[C@H](C)CC)nn3)CC2)n1 (some centres not stated)	-12%[9.22 µM]	13%	6%[10 µM]	x	x	-2%
Cn1nccc1CNC(=O)c1c(Cl)cnn1C	-3%	-2%	27%[10 µM]	-2%	36	16%
COc1ccccc1C(=O)NCCn1cc(SCC(=O)Nc2nnc(C)s2)c2ccccc21	16%	-8%	-10%	-15%	u	0.32µM*
Cc1ccc(C(=O)NC(=S)Nc2cccc(NC(=O)c3ccccc3Cl)c2)cc1[N+](=O)[O-]	3%	-21%	-3%[10 µM]	-13%	u	13µM*
Cc1c(C(=O)Nc2ccc(-c3nnc4n3CCCCC4)cc2)oc2ccc(Br)cc12	4%	-1%	-28%[10 µM]	u	-14	u
COC(=O)c1cc(NC(=O)c2ccccc2)c(=O)oc1C/C=N\OCc1ccc(Cl)cc1Cl	12%	1%	-20%[10 µM]	-29%	28	u
NC(=S)N=Nc1c(O)n(CCCl)c2ccc(Br)cc12	3%[9.22 µM]	-2%	24%[10 µM]	x	x	7%
CC1CCCN(C(=O)C2CCC(CNc3c(N4CCCCC4)c(=O)c3=O)CC2)C1 (configuration not stated)	0%[9.22 µM]	8%	12%[10 µM]	x	x	x
CNS(=O)(=O)c1ccc(NC(=S)Nc2ccc3c(c2)OCO3)cc1	19%	-4%	1%	x	x	5µM*
Cc1ccc(NS(=O)(=O)c2ccc(NC(=O)c3cccc(NC(=O)C(C)C)c3)cc2)cc1	u	-2%	-59%	-5%	-3	6%
N#CC(C#N)=C(N)/C(C#N)=C/c1ccc(O)cc1	x	-1%	6%[1.9 µM]	u	x	2.2µM*
CCCN1C(=O)/C(=N\OCC(=O)NCC(F)(F)F)c2ccccc21	18%	-8%	1%[10 µM]	-17%	45	1.3µM*
Cc1ccc(N(Cc2ccco2)C(=O)c2cccc(S(=O)(=O)N(C)C)c2)cc1	-5%	0%	2%	3%	32	25µM*
CSc1nc(C)c2c(c1C#N)CCCC2	-23%	-4%	14%	-20%	u	25µM*
CCc1nnc(NS(=O)(=O)c2ccc(N=Cc3c(C)[nH]n(-c4cccc(Cl)c4)c3=O)cc2)s1	-20%	0%	3%[10 µM]	13µM*	u	u
SMILES	HttQ103 aggreg	CBFb-RUNX1 inh	HTT ATP protect	HPGD inh	PNC inhibitor	ALDH1A1 inh
CC(C)Cc1nnc(NS(=O)(=O)Cc2ccccc2)s1	-4%	-22%	2%	20µM*	u	13µM*
O=C1C(c2ccccc2)SC(=Nc2ccccc2)N1S(=O)(=O)c1ccccc1 (configuration not stated)	-20%	1%	7%	14µM*	-26	3.2µM*
COc1cccc(C(=O)NC(=S)Nc2ccc3oc(=O)ccc3c2)c1	-20%	4%	-5%[10 µM]	x	85	1.4µM*
Cc1cc(C)cc([N+](=O)[O-])c1	x	6%[21.7 µM]	-8%	-4%	x	3%
CC(=O)OC1CC[C@]2(C)C(CC(OC(C)=O)[C@@]3(C)C4=CC(=O)OC(c5ccoc5)[C@]4(C)CCC23)C1(C)C (some centres not stated)	x	15%	-64%	-10%	x	4%
C#CCCCO/N=C1/C[C@@H](O)[C@@H](O)[C@@H]2[C@@H]3C(=O)N(CCC(=O)OCC)C(=O)[C@H]3CC[C@H]12	x	-7%[13.1 µM]	-12%[10 µM]	x	x	6%[13.5 µM]
CCOC(=O)C(=O)Nc1sc(C(=O)N(CC)CC)c(C)c1C#N	0%[9.22 µM]	3%	13%[10 µM]	x	x	-2%
Cc1nc(N2CCCCC2)sc1C(=O)c1ccc(SCCO)c([N+](=O)[O-])c1	-23%	-23%	-42%	x	x	13µM*
Cc1ccc(N2C(=O)CC(NCC3CCCO3)C2=O)cc1 (configuration not stated)	2%[9.22 µM]	7%	6%[10 µM]	x	x	20µM*
COC(=O)Oc1nsnc1N1CCOCC1	1%	0%	-6%[10 µM]	14µM*	7	4µM*
COc1ccccc1C(=O)N1CCC(N2CCN(c3ccccc3)CC2)CC1	16%[9.22 µM]	6%	29%[10 µM]	x	x	x
Cn1cccc1/C=N/NC(=O)c1ccco1	3%	1%	-28%	x	x	-4%
O=C(O)CCc1ccc(-c2ccccc2)[nH]1	x	x	1%[10 µM]	-15%	x	-9%[13.5 µM]
C=CCn1c(NC(C)c2cc(Cl)ccc2O)nc2ccccc21 (configuration not stated)	11µM*	0%	-3%	-19%	19	-3%
CC(=O)c1cc(C)oc1C	x	-1%[21.7 µM]	-63%	-22%	x	-24%
Cn1c(SCC(=O)c2ccc(-c3ccccc3)cc2)nnc1-c1ccco1	-3%	-13%	5%[10 µM]	-22%	u	10µM*
COc1ccccc1CNC(=O)C(CC(C)C)NC(=O)C1CCC(C)CC1 (configuration not stated)	15%[9.22 µM]	-2%	7%	-9%	-102*	-2%
CCCCNc1c([N+](=O)[O-])cc(C(=O)O)cc1[N+](=O)[O-]	-16%	4%	x	-18%	u	-1%
Cc1ccc(S(=O)(=O)Nc2ccc(NC(=O)/C=C/C(=O)O)cc2)cc1	2%	5%	-42%[10 µM]	x	x	35µM*
NC(=S)n1[nH]c(-c2ccc([N+](=O)[O-])cc2)c(N=Nc2ccc(Cl)cc2)c1=O	7.9µM*	u	-85%	x	x	u
